# Screening data from PubChem.
# Mito fusion yeast: qHTS Assay for Small Molecule Inhibitors of Mitochondrial Division or Activators of Mitochondrial Fusion | S. cerevisiae fusion-defective mutant growth rescue, CellTiterGlo 48 h | Potency, µM (doses to about 46.1 µM), without a hit: at the top dose growth rescue (activation), most hits filed as activators | 320,000 tested, 0.23% active; further: % of control where 0% means no effect; nearly all actives have a fitted effect of over 45% in size
#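 Growth-rescue viability read-out: after 48 h at the non-permissive 37C in glycerol/ethanol YPEG, yeast mitochondrial fusion mutants are measured by CellTiterGlo luminescence; compounds (23 nl pinned per well) restoring growth score as division inhibitors or fusion activators.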
# a7 integrin act: qHTS for Activators of Integrin-Mediated Alleviation for Muscular Dystrophy; alpha7betagal myoblasts, beta-gal FDG fluorescence, 48 h; 350,000 tested, 0.064% active; Potency, µM (doses to about 38.3 µM), for the others: at the highest dose activation, actives largely listed as activators;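 further: 100% = response of the positive control SU9516; nearly all actives have a fitted effect of over 60% in size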
#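 alpha7betagal+/- myoblasts (passage 13, 250/well) treated 48 h at 37C with compounds at 1:260 dilution of DMSO stock. Lysed, then beta-galactosidase activity read as FDG fluorescence (ex 480/em 540) after 30 min, with pre-read for autofluorescence.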
# RORg inh: qHTS for inhibitors of ROR gamma transcriptional activity. Nuclear receptor ROR-gamma (Mus musculus), P51450. Drosophila S2 Gal4-RORgamma UAS-luciferase reporter, 20 h. Potency, µM (highest dose often 53.6 µM), for the others: at the top dose activity change, negative = inhibition, most hits filed as inhibitors. 310,000 tested, 5.4% active; further: on the % scale 0 is the no-effect control and ±100 the full control effect; nearly all actives have a fitted effect of over 60% in size
# Target sequence (P51450 whole entry, looked up, the tested form may be a part): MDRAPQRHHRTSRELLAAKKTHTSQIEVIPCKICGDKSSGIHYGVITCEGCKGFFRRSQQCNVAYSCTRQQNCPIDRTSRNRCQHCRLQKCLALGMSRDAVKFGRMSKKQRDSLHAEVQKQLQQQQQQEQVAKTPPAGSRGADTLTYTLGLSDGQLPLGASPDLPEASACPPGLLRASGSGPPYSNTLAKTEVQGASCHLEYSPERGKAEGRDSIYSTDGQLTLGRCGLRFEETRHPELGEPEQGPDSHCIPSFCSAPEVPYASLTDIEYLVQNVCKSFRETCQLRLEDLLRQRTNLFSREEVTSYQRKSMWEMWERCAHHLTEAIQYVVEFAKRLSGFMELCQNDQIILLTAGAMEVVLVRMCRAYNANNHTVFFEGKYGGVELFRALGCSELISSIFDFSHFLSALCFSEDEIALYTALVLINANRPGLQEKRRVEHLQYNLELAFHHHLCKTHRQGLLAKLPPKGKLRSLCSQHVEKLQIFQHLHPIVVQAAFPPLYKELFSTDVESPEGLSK
#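 Luciferase reporter read in Schneider cells carrying Gal4-RORγ (mouse) and UAS-Photinus luciferase; cells given compound 1 h before 700 uM copper sulfate induction, then incubated 20 h at ambient temperature.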
# BCR signal inh: qHTS Assay to Find Inhibitors of Chronic Active B-Cell Receptor Signaling; ABC-DLBCL IkBa-CBG/CBR reporter, luminescence ratio, 4 h; Potency, µM (top dose mostly 46.1 µM), for the others: at the highest dose activity change, negative = inhibition, usual class: inhibitors; 340,000 tested, 0.05% active; AID 493014, 2011; active means well fitted inhibition curve with a large enough effect in the signal ratio, with a control signal flat, not every such curve was filed as active; inconclusive means small, poorly fitted or top-dose-only effect, or effect the other way, or a change in a side signal; the % refers to the signal ratio;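 further: plate controls were basal doxycycline-induced cells for no effect and cells given 10 µM MG132 for full effect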
#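 TMD8 human ABC-DLBCL cells with doxycycline-inducible IκBα–green luciferase fusion and unfused red luciferase, in 0.5% FBS medium; compounds up to 46 uM, 4 h at 37C. Green/red luminescence ratio, filter-overlap corrected, fitted to concentration-response curves.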
# VP16 counter: VP16 counterscreen qHTS for inhibitors of ROR gamma transcriptional activity. 310,000 tested, 3.5% active. Potency, µM (doses to about 53.6 µM), for the others: at the top dose activity, negative = inhibition, actives largely listed as inhibitors. Drosophila S2 Gal4-VP16 UAS-luciferase, luminescence, 20 h;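 further: Gal4-VP16 expression switched on by copper sulfate through the metallothionein promoter; on the % scale 0 is the no-effect control and ±100 the full control effect; nearly all actives have a fitted effect of over 50% in size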
# uPA generation: qHTS for Inhibitors of Cell Surface uPA Generation | cell surface uPA generation assay, qHTS | Potency, µM (titrated, usually from 38.3 µM), for the others: at the top dose activity change, negative = inhibition, actives largely listed as inhibitors | 330,000 tested, 0.31% active | AID 540303, 2011; active means well fitted inhibition curve with a large enough effect; inconclusive means small, poorly fitted or top-dose-only effect; inactive means no such curve, though single readings can be large or run the other way; tested in mouse RAW 264.7 cells; further: on the % scale 0 is the no-effect control and ±100 the full control effect; nearly all actives have a fitted effect of over 55% in size
# An asterisk follows results filed as active; ? = inconclusive; . = no result given; [ ] = dose if it differs, or a comment. An excerpt weighted towards active compounds, which were near 5.5% of everything screened. Unless noted, the call rests on the fitted dose curve; in most records, active means well fitted curve in the direction sought with a large enough effect; inconclusive means small, poorly fitted or top-dose-only effect, or another doubt; inactive means no such curve, though single readings can be large; an effect the other way counts as inactive or inconclusive. Potency means the concentration at half of the fitted maximal effect.
SMILES,Mito fusion yeast,a7 integrin act,RORg inh,BCR signal inh,VP16 counter,uPA generation
CC(C)C(NC(=O)c1c(F)cccc1F)C(=O)NC1CC(C)(C)NC(C)(C)C1 (stereo not given),4.8%,-12.3%,1.9%,4.4%,3.0%,6.1%
CCN1CCN(Cc2ccc(NC(=O)c3ccc(C)c(NC(=O)c4cc(-c5ccc(Br)cc5)n[nH]4)c3)cc2C(F)(F)F)CC1,-1.7%,-41.6%,?,?,?,12.6µM*
COc1ccc(NS(=O)(=O)c2ccc3[nH]c4c(c3c2)CCCC4)cc1OC,.,.,.,-7.8%,.,.
COC(=O)[C@@H]1C[C@]2(OC(=O)c3ccccc3)C=CC(=O)C[C@@H]2N1C(=O)OCc1ccccc1,10.6%,-47.0%,?,?,?,3.16µM*
CCCCOc1ncnc2c1[nH]c1ccc(F)cc12,-3.6%,-51.4%,?,9.5%,7.94µM*,?
COc1ccc(N2C(=O)CS/C2=N\C(=S)Nc2ccccc2)cc1,2.2%,4.1%,-37.0%,10µM*,-4.1%,6.2%
O=C(CCOc1ccccc1)N(Cc1cccnc1)c1nc2c(F)cccc2s1,.,.,.,6.9%,.,.
O=C(COc1ccc(S(=O)(=O)N2CCOCC2)cc1)NC1CC1,-3.0%,8.6%,-11.7%,6.0%,4.8%,2.3%
COc1ccc(NC(=O)c2ccc(C)cc2)cc1,2.0%,35.8%,-11.1%[1.91 µM],-4.4%,?,10µM*
Cc1onc(-c2ccccc2Cl)c1C(=O)NNC(=O)c1ccc(F)cc1,-3.5%,-10.1%,-10.2%,0.2%,-7.1%,1.5%
CCCCNC(=O)c1cccc(S(=O)(=O)N2CC3(C)CC2CC(C)(C)C3)c1 (stereo not given),11.2%,2.6%,.,?,.,2.24µM*
Cc1sc2ncnc(Sc3ccccc3C(=O)Nc3ccccc3Cl)c2c1C,1.1%,26.3%,?,3.3%,15.0%,1.2%
CC(C)(C)C(=O)NC(=S)Nc1ccc(Cl)c(C(=O)O)c1,9.1%,-23.9%,?,6.7%,6.3%,3.1%
Cc1[nH]c2ccc(-c3n[nH]c(=S)n3-c3ccc(Br)cc3)cc2c1C,-5.7%,8.8%,7.94µM*,-0.7%,-7.5%,4.7%
COc1ccc(/C=C(\NC(=O)c2ccc(OC)cc2)C(=O)Nc2ccc(C(=O)O)cc2)cc1,10.5%,13.5%,18.7%,0.3%,-6.7%,3.8%
Cc1ccc(NC(=S)N/C(=N/S(=O)(=O)c2ccccc2)c2ccccc2)cc1,2.7%,-16.3%,?,?,12.6µM*,-9.6%
CC1(NC(=O)Cc2csc(-c3ccc(Cl)cc3)n2)CCS(=O)(=O)C1 (stereo not given),.,-28.1%,.,-1.4%,.,-14.6%
CC(C)(C)OC(=O)NCCCC[C@H](NC(=O)c1nc[nH]c1C(=O)NCC(=O)OCc1ccccc1)C(=O)OC(C)(C)C,-0.6%,6.1%,28.2µM*,6.6%,?,13.9%
O=C(COc1ccc(Cl)cc1Cl)N/N=C/c1ccc[nH]1,0.8%,-18.0%,2.82µM*,0.0%,4.47µM*,?
Cc1ccccc1CS(=O)(=O)c1nnc([C@H](CC(C)C)NC(=O)OC(C)(C)C)o1,-24.9%,-64.6%,7.08µM*,?,4.47µM*,.
Cc1ccc(S(=O)(=O)Nc2cccc(C(=O)NCC3(N4CCCCC4)CCCCC3)c2)cc1F,-1.3%,0.0%,.,9.0%,.,1.7%
Cc1ccc[n+](CC(=O)/C=C2\N(C)c3ccccc3C2(C)C)c1,0.9%,-9.1%,?,-0.8%,-13.4%,-8.9%
CCCCOCCCNc1ncnc2c1[nH]c1ccccc12,2.4%,-47.8%,?,0.9%,10µM*,.
CCc1ccccc1NC(=O)/C(C#N)=C/c1ccc(Sc2ccccc2)o1,11.2µM*,?,-5.8%,-0.1%,-24.2%,-18.9%
O=C(CCc1ccccc1)NC(NC(=S)Nc1ccc(Br)cc1)C(Cl)(Cl)Cl (stereo not given),1.2%,-3.6%,?,?,4.47µM*,-7.3%
SMILES,Mito fusion yeast,a7 integrin act,RORg inh,BCR signal inh,VP16 counter,uPA generation
COc1ccc(CCCc2n[nH]c(=S)n2C)cc1C,8.3%,13.7%,5.01µM*,-26.9%,-3.1%[10 µM],-0.1%
O=C(NC1CC(=O)N(c2ccccc2)C1)c1ccc(S(=O)(=O)N2CCCCC2)cc1 (stereo not given),.,.,.,4.7%,.,.
CCOC(=O)C1=C(C)C(c2ccc(OC)cc2)NC(=S)N1 (stereo not given),0.2%,0.0%,?,13.2%,-4.5%,-2.3%
Cc1ccsc1/C=N\NC(=O)c1n[nH]c2c1CCC2,-1.8%,8.4%,3.98µM*,?,7.08µM*,-16.7%
Cc1csc(NC(=O)c2c(-c3c(Cl)cccc3Cl)noc2C)n1,10.7%,13.1%,-8.5%,26.0%,0.4%,9.3%
CSc1cccc(NC(=O)C2CCCN(C(=O)c3cnn(-c4ccc(F)cc4)c3-n3cccc3)C2)c1 (stereo not given),.,.,.,-0.2%,.,.
COc1ccc(C(C[N+](=O)[O-])C2(c3ccc(OC)c(OC)c3)C(=O)c3ccccc3C2=O)cc1 (stereo not given),-10.4%,-43.6%,?,-5.3%,17.8µM*,-13.7%
S=c1[nH]nc(-c2ccco2)n1/N=C/C=C/c1ccccc1,-4.6%,0.1%,2.51µM*,?,?,4.2%
O=C(Nc1cccc(F)c1)c1cccnc1NCCc1ccccc1,?,-21.2%,8.6%,-3.2%,?,0.3%
CC(C)Cn1c(SC(C)C(=O)Nc2ccc3c(c2)OCCO3)nc2ccccc2c1=O (stereo not given),-1.1%,16.7%,12.6µM*,?,-20.1%,3.8%
O=C(Cc1ccccc1)NNC(=S)Nc1ccc(Cl)cc1,7.8%,2.3%,?,?,?,0.3%
Cc1ccc(NC(=O)CCCn2c(=S)[nH]c3ccsc3c2=O)cc1C,7.5%,6.7%,12.6µM*,5.6%,?,-2.1%
CCCCCOc1ccc(CSCCNC(=S)Nc2ccccc2)cc1,14.6%,0.6%,3.16µM*,?,3.16µM*,0.8%
Cc1ccc(NC(=O)c2c(C(F)(F)F)nn(C)c2SCc2cccc(C(F)(F)F)c2)cc1C,2.0%,-58.0%,-37.3%,22.1%,?,-5.9%
CCCCNc1nc2ccccc2[nH]1,-0.7%,11.9%,27.3%,?,5.8%,-0.3%
CC1CCCN(c2ccc(C(=O)Nc3ccc4c(c3)OCO4)cc2[N+](=O)[O-])C1 (stereo not given),17.8µM*,1.4%,?,7.3%,-0.7%,-6.1%
N[C@@]1(C(=O)O)CO[C@H]2[C@H](C(=O)O)[C@H]21,.,.,2.2%,.,-3.1%,.
